# Assay results taken from PubChem BioAssay (NCI).
# The panel holds about 83,000 compounds, 20% with a hit somewhere; the sample as a whole holds those more often.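 Method: cells in 96-well plates; compound added at one concentration; 48 h incubation; percent growth measured; values under 10 scored active.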 Activity calls are given as the source filed them.
# Tested on: SN12C renal
# Assay: NCI-60 one-dose screen, 48 h (100 = growth as untreated, 0 = no growth, -100 = all killed)
# Details: 10 µM unless noted
# Experimental: Growth inhibition of the SN12C human tumor cell line is measured as a screen for anti-cancer activity. Cells are grown in 96 well plates and exposed to the test compound for 48 hours. Compounds are tested at a single concentration, which is 10^-5 M for most compounds. The reported endpoint is percent growth (GI% or GIPRCNT), where numbers from 0 - 100% represent growth inhibition, and numbers from -100% - 0 represent cell death. For example, a value of 40 represents 60% growth inhibition. A value of 0 means no net growth occurred over the course of the experiment. A value of -40 indicates 40% of cells at the beginning of the experiment died by the end of the experiment. A value of -100 means all cells are dead at the end of the experiment.
# NCI-60 Human Tumor Cell Lines Screen was performed using the standard one-dose NCI protocol, which is described in more detail at https://dtp.cancer.gov/discovery_development/nci-60/default.htm.
# Compounds with GIPRCNT values below 10 were considered active. Activity score was based on GIPRCNT using the following formula: […]
# Score is 0 for GIPRCNT values of 100 or above, 50 for GIPRCNT values of 0, and 100 for GIPRCNT values of -100.
row,SMILES,growth
1,Cc1nnc([S-])s1.[Au+].c1ccc([PH+](c2ccccc2)c2ccccc2)cc1,6.71% (active)
2,CCC[CH2][Sn]([CH2]CCC)([CH2]CCC)[O]C(=O)CC,-80.6% (active)
3,C1CN1c1nc(N2CC2)nc(N2CC2)n1,51.7% (inactive)
4,CC(C)CCC[C@@H](C)[C@H]1CC[C@H]2[C@@H]3CC=C4C[C@@H](OC(=O)Cc5ccc(N(CCCl)CCCl)cc5)CC[C@]4(C)[C@H]3CC[C@]12C,99.9% (inactive)
5,COc1ccc(NP2(=O)OCC(C)(N)CO2)cc1 (stereo not given),105% (inactive)
6,O=[N+]([O-])c1ccccc1N1CCNCC1,97.1% (inactive)
7,O=C(O)C1[O][Sb][O]C1C(=O)O (stereo not given),104% (inactive)
8,O=C(CCF)c1ccc(O)cc1,100% (inactive)
9,CC1(C)N=C(N)N=C(N)N1c1ccc(CCCCc2ccc(Cl)cc2S(=O)(=O)F)c(Cl)c1,23.4% (inactive)
10,CC(/C=N/N=C(N)N)=N/N=C(N)N,94.9% (inactive)
11,O=C(N/N=C/c1ccc([N+](=O)[O-])o1)c1cc([N+](=O)[O-])cc([N+](=O)[O-])c1O,96.1% (inactive)
12,CC(=O)O[C@H]1CCC2C3CCC4=C/C(=N/O)CCC4(C)C3CCC21C (stereo not given in full),103% (inactive)
13,Cc1cc(C)nc(C)c1.[Cl][Hg][Cl],104% (inactive)
14,N#CC1c2ccccc2C=CN1C(=O)c1ccc(N(CCCl)CCCl)cc1 (stereo not given),75.5% (inactive)
15,Cc1ccc(N)cc1[As]=[As]c1cc(N)ccc1C (stereo not given),-86.5% (active)
16,Cc1cccc(N(C)c2cccc3c2C(=O)[Se]C3)c1C,84.8% (inactive)
17,O=C1C=CC(=O)C2C1C1(Cl)C(Cl)=C(Cl)C2(Cl)C1(Cl)Cl (stereo not given),67.3% (inactive)
18,Cc1cc(CCl)c(C)cc1CCl,30.9% (inactive)
19,CC(C)[C@]12O[C@H]1[C@@H]1O[C@]13[C@]1(O[C@H]1C[C@H]1C4=C(CC[C@@]13C)C(=O)OC4)[C@@H]2OC(=O)OC(C)(C)C,20% (inactive)
20,CCC(C)/C=C(C)/C=C/C(=O)c1c(O)c(-c2ccc(O)cc2)c[nH]c1=O (stereo not given),60.5% (inactive)

row,SMILES,growth
1,ClCCN(CCCl)c1ccc(/C=C\c2ccnc3ccccc23)cc1,75.7% (inactive)
2,CCCCCCCC(=O)OCC/C=C/C1OC1C1OC(=O)/C=C\C=C\c2nc(oc2C)/C=C(/C)CCC2OC2C1OC(=O)NC(C)=O (stereo not given),-99.9% (active)
3,CC(C)(NC(=O)c1nn(CCCCCF)c2ccccc12)c1ccccc1,101% (inactive)
4,NS(=O)(=O)c1nc[nH]c1[N+](=O)[O-],102% (inactive)
5,CCCCCCCCCCCCOc1ccc(C(=O)Oc2ccc(CSP3(=O)OCC4OC(n5cnc6c(N)ncnc65)C(F)C4OP(=O)(O)OCC4OC(n5ccc(=O)[nH]c5=O)C(F)C4O3)cc2)cc1 (stereo not given),109% (inactive)
6,C[C@@H]1CC[C@@H]2[C@@H]1[C@H](OC(=O)/C=C/C1CCCCC1)[C@]1(C3CCCCC3)C[C@@H](OC(=O)CO)[C@@]2(C)O1,31.2% (inactive)
7,Cc1cc(N(CCCl)CCCl)ccc1C=Nc1ccc2ccccc2c1,49.7% (inactive)
8,N#[N+]c1cnc([O-])[nH]c1=O,84.9% (inactive)
9,COC(C)(C)CCC[C@H](C)C/C=C/C(C)=C/C(=O)OC(C)C,92.5% (inactive)
10,N#C[Se]CCCNS(=O)(=O)C1CC2C=CC1C2 (stereo not given),-25.6% (active)
11,CCCCN(CCCC)CC(O)c1ccccc1 (stereo not given),111% (inactive)
12,ClCCN(CCCl)c1ccc(C=NCCc2c[nH]c3ccccc23)cc1,62.7% (inactive)
13,Fc1ccc(C2=NN(c3ccccc3)C(c3sc(N(CCCl)CCCl)nc3Cl)C2)cc1 (stereo not given),86.9% (inactive)
14,CC(=O)OC1CCC2(C)C(=CCC3C4CC(CN5CC5)C(=O)C4(C)CCC32)C1 (stereo not given),99.6% (inactive)
15,OC1CCCCC1N1CCC(c2ccccc2)CC1 (stereo not given),109% (inactive)
16,CC[CH2][Pb]([CH2]CC)([CH2]CC)[O]C(=O)C(F)(F)F,-79.3% (active)
17,C=CCN1C(=O)C(CC)(CCC(C)C)C(=O)NC1=S (stereo not given),101% (inactive)
18,CC12CCC(=O)C=C1C(O)CC1C2CCC2(C)C(O)CCC12 (stereo not given),105% (inactive)
19,CNC(=O)Oc1cccc(OC)c1,93.3% (inactive)
20,Cc1ccc2oc(=O)c3c(c2c1)OC(N)=C(C#N)C3c1ccco1 (stereo not given),101% (inactive)
